# GRK2 inh = inhibitors of human GRK2 displacing RNA aptamer | bead flow cytometry, FAM-aptamer displacement from GRK2 | actives 0.59% (n = 330,000) | inhibition of aptamer binding, % at 10 µM | P25098;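 active = inhibition of aptamer binding above 40%, roughly 3 SD of noise, on plates passing a quality check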;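 also: median bead fluorescence of bound FAM aptamer so fluorescent compounds give negative values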
# APOBEC3A inh = inhibitors of human APOBEC3A DNA deaminase; inhibition, % at 20 µM; recombinant A3A, FAM/TAMRA ssDNA deamination fluorescence; P31941; actives 0.41% (n = 330,000);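 active = at least 40% inhibition at 20 µM here, with at most 30% in a related deaminase screen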
# Target sequence (P31941 whole entry, looked up): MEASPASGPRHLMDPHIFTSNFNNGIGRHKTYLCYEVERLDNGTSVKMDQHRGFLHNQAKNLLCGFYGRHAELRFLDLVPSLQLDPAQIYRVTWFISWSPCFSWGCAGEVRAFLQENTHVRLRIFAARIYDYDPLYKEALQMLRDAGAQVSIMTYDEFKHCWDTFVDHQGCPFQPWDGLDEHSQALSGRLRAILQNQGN
# A3G deaminase = inhibitors of human APOBEC3G DNA deaminase | Q9HC16 | recombinant A3G, ssDNA deamination FAM/TAMRA fluorescence | inhibition, % at 20 µM | actives 0.28% (n = 330,000);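 active = inhibition of at least 40% at 20 µM, with no more than 30% in the related APOBEC3A deaminase screen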
# Target sequence (Q9HC16 whole entry, looked up): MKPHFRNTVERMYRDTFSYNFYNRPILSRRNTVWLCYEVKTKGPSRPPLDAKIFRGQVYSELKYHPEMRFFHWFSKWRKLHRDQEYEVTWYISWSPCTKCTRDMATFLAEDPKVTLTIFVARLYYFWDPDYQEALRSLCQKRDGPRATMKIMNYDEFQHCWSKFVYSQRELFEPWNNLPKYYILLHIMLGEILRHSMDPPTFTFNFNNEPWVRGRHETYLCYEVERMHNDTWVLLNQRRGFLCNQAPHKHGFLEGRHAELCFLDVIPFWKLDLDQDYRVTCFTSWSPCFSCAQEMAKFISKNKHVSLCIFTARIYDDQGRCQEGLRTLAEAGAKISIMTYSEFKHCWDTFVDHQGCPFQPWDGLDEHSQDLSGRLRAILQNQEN
# VLA-4 inh = inhibition in a human VLA-4 binding assay. P13612. VLA-4 expressing cells, ligand binding flow cytometry. inhibition, % (about 7 µM as worked out from the volumes in the protocol). actives 0.2% (n = 330,000). AID 2557; in the data active = inhibition above about 50%
# Numbers stand for hits; i = inactive; nt = not tested or not shown. Sampled rows, rich in hits. Any-hit rate of the full collection: about 1.4%.
SMILES,GRK2 inh,APOBEC3A inh,A3G deaminase,VLA-4 inh
O=C(O)COc1ccccc1C1C2C(=O)N(c3ccccc3)C(=O)C2ON1c1ccccc1 (stereo not drawn),i,i,i,i
O=C(O)CCCN1C(=O)/C(=C/C=C/c2ccco2)SC1=S,100.0,i,i,i
O=C(O)c1cc(N/N=C/c2ccc(-c3ccccc3)cc2)ccc1Cl,43.0,nt,nt,i
O=C(NCCCN1CCC(Cc2ccccc2)CC1)c1ccc2nc(N3CCOCC3)sc2c1,i,i,i,i
O=C(O)c1ccc(NS(=O)(=O)/C=C/c2ccccc2)cc1,55.0,i,i,i
COCc1c(C(=O)OCC(=O)N2c3ccccc3CC2C)oc2ccccc12 (stereo not drawn),i,i,i,i
S=c1[nH]nc(-c2cccnc2)n1C1CCCCC1,i,i,i,i
COC(=O)c1sc(NC(=S)NNC(=O)c2c(Br)c(C)nn2C)c(C(=O)OC)c1C,i,i,i,i
CC(C)Cn1c(N)cc(=O)n(C)c1=O,i,i,i,61.5
COc1ccc(NC(=O)CN(C)C(=O)c2cc3c(s2)CCC3)cc1,63.0,i,i,i
COC(=O)COc1c(/C=C\c2nc(O)c([N+](=O)[O-])c(=O)[nH]2)cccc1OC,i,i,i,i
COC(=O)C1=C(O)/C(=C\c2ccc(CNS(=O)(=O)c3ccccc3)o2)N=C1C,72.0,i,i,i
Cc1cc(C)c2[nH]c(=O)c(CN(Cc3cccnc3)C(=S)NCCCN(C)C)cc2c1,i,i,i,i
C=CCC[C@@H](Cc1ccc(F)cc1)C(=O)OC[C@H](C)NC(=O)[C@@H](CC=C)CC(=O)N[C@@H](CO)Cc1ccccc1,83.0,i,i,i
CCOc1ccc(N(CC(=O)Nc2ccc(OC)cc2)S(=O)(=O)c2c(C)noc2C)cc1,i,i,i,i
CCOC(=O)c1cc(-c2ccc(OC)cc2)nc2c1c(C)nn2CCC#N,i,i,i,i
C[N+]1(CC(=O)OC2CCCCCCCCCCC2)CCCC1,i,i,i,i
N#C/C(=C\c1ccc(OC(=O)c2ccc(Cl)s2)cc1)c1nc2ccccc2[nH]1,81.0,i,i,i
COc1ccc(N=c2oc3ccccc3cc2C(=O)Nc2ccccn2)cc1OC,72.0,i,i,i
N#C/C(=C\c1ccc(OCc2ccc(Cl)cc2)cc1)C(=O)Nc1cccc(C(=O)O)c1,i,i,i,i
Cc1cc(C)n(Cc2ccc(C(=O)O)cc2)n1,i,i,i,i
C=C1CCN(C(C)C(=O)OC)S(=O)(=O)c2ccccc21 (stereo not drawn),i,i,i,i
CCc1ccc(NS(=O)(=O)c2ccc3[nH]cc(C(=O)N4CCc5ccccc54)c(=O)c3c2)cc1,41.0,i,i,i
CCC(/C=C1\Sc2ccc(OC)cc2N1CCO)=C\c1sc2ccc(OC)cc2[n+]1CCO,100.0,i,i,i
O=C(Cn1c(=O)oc2ccccc21)Nc1nc(-c2ccccc2)cs1,i,i,i,i
SMILES,GRK2 inh,APOBEC3A inh,A3G deaminase,VLA-4 inh
CC1=C(C#N)C(=O)N(C2CCS(=O)(=O)C2)C(=O)/C1=C\c1ccco1 (stereo not drawn),100.0,i,i,i
COC(=O)c1cccc(-n2sc3ccccc3c2=O)c1,i,i,77.6,i
O=S(=O)(c1ccc2c(c1)CCCN2)N1CCCC2CCCCC21 (stereo not drawn),i,i,i,i
COc1ccc(-c2coc3c(CN4CCCCC4)c(O)c(CN4CCCCC4)c(O)c3c2=O)cc1,100.0,i,i,i
O=C(O)c1cccc2c1C(=O)c1ccccc1C2=O,i,i,i,i
CCOC(=O)C1(CCc2ccccc2)CCN(Cc2ccc(O)cc2)CC1,i,i,i,i
O=C(Nc1ccc(Nc2ccccc2)cc1)N1CCOCC1,i,i,i,i
O=C(NNC(=O)C1C2CCC(C2)C1C(=O)O)c1ccc(Br)o1 (stereo not drawn),i,i,i,i
Cc1nnc(NC(=O)c2cc(-c3ccco3)nc3ccccc23)s1,91.0,i,i,i
N#CC(C#N)=Cc1ccc(-c2ccc(S(=O)(=O)N=C(N)N)cc2)o1,100.0,i,i,i
Nc1cc(-c2ccc(Cl)cc2)nn1S(=O)(=O)c1cccc2nsnc12,i,i,i,i
Cc1ccc2c(c1)C(=O)N1[C@H]3c4ccccc4OC[C@@H]3[C@H](c3ccccc3)[C@]1(C)C(=O)N2,93.0,i,i,i
O=[N+]([O-])c1ccccc1S(=O)(=O)Oc1ccc(C(=S)N2CCOCC2)cc1,i,i,i,i
O=C(NCc1ccc(F)cc1)C(=O)NCC(c1ccco1)N1CCOCC1 (stereo not drawn),i,i,i,i
CCN1/C(=C/C=C/C=C/c2sc3ccccc3[n+]2CC)Sc2ccccc21,89.0,i,i,i
Cc1ccc(CNC(=S)Nc2ccc(C)c([N+](=O)[O-])c2)cc1,50.0,i,i,i
CCCN(CCC)CCNC(=O)C1CCN(Cc2nc(-c3ccc(Cl)cc3)oc2C)CC1,96.0,i,i,i
O=C(Cc1ccccc1)Nc1ccc2oc(=O)ccc2c1,i,i,i,i
COc1ccccc1C1=Nn2c(COc3ccccc3)nnc2SC1,i,i,51.4,i
CCOC(=O)c1cc(C)sc1NC(=O)C(c1ccccc1)c1ccccc1,i,i,i,i
Cc1cc(=O)oc2cc(OCC(=O)Nc3cccc(S(=O)(=O)N(C)C)c3)ccc12,56.0,i,i,i
Cc1cc(C)n2nc(SCC(=O)N3CCCC(C)C3)nc2n1 (stereo not drawn),i,i,i,i
O=C(COc1ccc([N+](=O)[O-])cc1)NNC(=S)NC(=O)c1ccc(Br)cc1,i,i,i,61.0
O=C1Nc2ccccc2S/C1=C\C(=O)N1CCCC1,81.0,i,i,i
c1nc(N2CCCC2)c2[nH]cnc2n1,i,i,i,i
SMILES,GRK2 inh,APOBEC3A inh,A3G deaminase,VLA-4 inh
O=C(O)c1cccc(-n2cccc2/C=C2\SC(=O)N(Cc3ccccc3F)C2=O)c1,45.0,i,i,i
Cc1ccc(N(C(=O)c2csnn2)C(C(=O)NC2CCCCC2)c2ccccn2)cc1 (stereo not drawn),i,i,i,i
CCOc1ccccc1OCCCC(=O)Nc1ccc(Cl)c(S(=O)(=O)N2CCOCC2)c1,i,i,i,i
CC(C)(C)OC(=O)CN1C(=O)S/C(=C\c2ccc(-c3cccc(C(=O)O)c3)o2)C1=O,i,45.0,i,i
CN1CCc2nc(SCC(=O)Nc3ccc(F)cc3)c(C#N)cc2C1,57.0,i,i,i
CCN(CC)S(=O)(=O)c1ccc(Cl)c(NC(=O)COc2ccc3c(C)cc(=O)oc3c2)c1,100.0,i,i,i
CC[n+]1c(/C=C/C=C/N(C(C)=O)c2ccccc2)sc2cc(OC)ccc21,80.0,nt,nt,i
C=CCn1c(SC(C)C(=O)Nc2ccc(Cl)cn2)nnc1C1CC1 (stereo not drawn),i,i,i,i
Cc1nc2n(n1)C(O)c1cc([N+](=O)[O-])ccc1S2 (stereo not drawn),i,44.5,i,i
CCC(=O)N(C)CCc1cc2c(c(OC)c1/C=N/NC(=O)c1ccccc1O)OCO2,83.0,i,i,i
NC(=O)c1ccc[n+](Cc2ccccc2)c1,80.0,i,i,i
Cc1ccccc1N=CC=C1OC(C)(C)C(C)(C)O1,54.0,i,i,i
Cc1ccc(S(=O)(=O)CCNC(=O)Cc2ccccc2)cc1,i,i,i,i

# Source: PubChem
